esBAF inh: blocks esBAF chromatin remodeling in mouse ES cells; 350,000 tested, 2% active; Bmi1-luciferase knock-in reporter, 24 h; 100% = twice the neutral-well signal; reporter increase, % at 12.5 µM; AID 602393; in the data active = activation above about 40%; inconclusive = no clear call, values can overlap the other calls;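 also: 0% = median of the plate's neutral control wells and 100% = double that signal; a rise in the Bmi1 reporter signal indicates esBAF inhibition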
C2C12 statin: suppressors of simvastatin-induced myotoxicity in C2C12 myotubes; AID 602340; 330,000 tested, 0.78% active; rescue of ATP level, % at 7.49 µM; ATP luminescence, 48 h; scaled: DMSO 0, geranylgeraniol control 100;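 active = mean ATP rescue above about 67%, or every replicate alone reaching that limit, limit read from the data, passing the limit was not always enough; inconclusive = no clear call, values can overlap the other calls; inactive = mean under the limit and some replicate under it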;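 also: myotubes were challenged with 10 µM simvastatin during compound exposure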
MITF TRPM1 HTS: MITF TRPM1 promoter activation in melanoma cells; SK-MEL-5 TRPM1-promoter luciferase, 24 h; % of positive control, neutral wells = 0; activation, % at 12.5 µM; 300,000 tested, 0.75% active;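 active = mean activation of at least 80% with every replicate also reaching 80%; inconclusive = mean reaches 80% but some replicate falls short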;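 also: 0% = neutral control wells and 100% = parthenolide positive control wells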
Wnt bcat act: activates Wnt/beta-catenin signaling in a reporter cell assay | activator, plate reader | activation, % at 9.35 µM | 300,000 tested, 1.2% active | AID 743398; in the data active = activation above about 30%, passing the limit was not always enough; inconclusive = no clear call, values can overlap the other calls;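 also: 0% = neutral control wells and 100% = positive control wells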
* = called active by the depositor; ? = inconclusive; nt = no result given. Compounds with a hit are over-represented: about 3% of the library has one in this group of screens.

SMILES	esBAF inh	C2C12 statin	MITF TRPM1 HTS	Wnt bcat act
N/C(Cc1cccs1)=N\OC(=O)COc1ccc(Cl)cc1Cl	71.4*	-74.4	?	nt
Cc1ccccc1-c1cnc2c(c1)C(=O)N([C@H](C)CO)C[C@@H](C)[C@H](CN(C)Cc1cccnc1)O2	-0.5	9.7	nt	nt
CC(=O)Nc1ccccc1NC(=O)C/C(C)=N/NC(=O)c1ccccn1	nt	nt	-1.9	nt
Cc1cc(C)c(C#N)c(SCC(=O)Nc2cc(C)on2)n1	82.1*	2.8	?	1.9
CC(=O)Nc1sc(N/N=C\c2ccccc2F)nc1-c1cccs1	nt	nt	-12.1	1.8
Nc1ccccc1C(=O)Nc1cccc2ccccc12	65.1*	17.3	nt	0.1
Cn1c(SCC(=O)c2ccccc2)nnc1-c1cccs1	67.7*	-2.5	59.6	?
COc1ccc(S(=O)(=O)Nc2cccc3c2O[C@@H](CN(C)C(=O)Nc2ccc4c(c2)OCO4)[C@H](C)CN([C@H](C)CO)C3=O)cc1	3.0	nt	nt	nt
Cc1ccc2nc(SCC(=O)NCc3ccco3)c(C#N)cc2c1	18.2	nt	nt	59.2*
COc1ccc(NC(=O)N(C)C[C@@H]2OCCCC[C@@H](C)Oc3ccc(N(C)C)cc3C(=O)N([C@@H](C)CO)C[C@H]2C)cc1	24.5	-18.8	nt	nt
C/C(=C\C(=O)C(F)(F)F)Nc1cc(C)cc(C)c1	-4.1	139.0*	7.9	nt
CO[C@H]1CN(C)C(=O)c2cc(NC(=O)C3CCOCC3)ccc2OC[C@@H](C)N(C(=O)c2ccccc2)C[C@H]1C	0.4	-3.5	nt	nt
COCCCNC(=S)NNC(=S)Nc1ccccc1	nt	nt	nt	42.5*
c1csc(Cc2nc3ccccc3[nH]2)c1	70.8*	19.7	26.6	17.8
O=C(CC1C(=O)OCN1C(=O)OCc1ccccc1)OCC(=O)c1ccccc1 (centres undefined)	14.0	102.7*	nt	3.0
N#Cc1c(/N=C/c2ccc(-c3ccc(C(=O)O)c(Cl)c3)o2)sc2c1CCCC2	10.3	9.8	12.6	0.4
Cc1ccc(-c2cc(C(=O)NCc3ccco3)no2)cc1	27.5	20.9	97.7*	23.1
C[C@@H]1CN([C@@H](C)CO)C(=O)c2cccc(N(C)C)c2O[C@H]1CN(C)Cc1ccc(-c2ccccc2)cc1	-3.4	9.1	nt	nt
O=C(NCc1cccc(F)c1)[C@@H]1[C@@H](CO)[C@@H]2Cn3c(ccc(-c4ccncc4)c3=O)[C@H]1N2CC1CC1	6.1	-23.5	nt	nt
O=C(NCCO)c1ccc2c3n(nc2c1)-c1ccccc1CO3	1.8	-6.3	72.8	36.5*
Cc1ccc(S(=O)(=O)N[C@@H]2C=C[C@@H](CC(=O)NCc3ccncn3)O[C@H]2CO)cc1	-0.8	-5.2	nt	nt
C/C(=C\C(=O)c1ccccc1)Nc1ccc(O)cc1	22.5	7.3	nt	nt
CCN(CC)c1ccc(/C=N/N2CCOCC2)c(O)c1	nt	nt	108.6*	nt
O=C(Nc1ccccc1)C1=C[C@H](c2ccc(C(F)(F)F)cc2)C[C@H](OCCCCO)O1	34.3	-7.4	42.0	10.3
C[C@H](CO)N1C[C@H](C)[C@@H](CN(C)S(=O)(=O)c2ccc(Cl)cc2)Oc2ccc(NC(=O)CCCN(C)C)cc2C1=O	1.6	-21.6	nt	nt
SMILES	esBAF inh	C2C12 statin	MITF TRPM1 HTS	Wnt bcat act
O=C(NC(=S)Nc1ccccc1F)c1ccc(Br)o1	49.3*	2.7	34.4	-0.1
Cc1ccnc(NC(=O)Nc2ccc3c(c2)N(C)C(=O)CS3)c1	nt	nt	187.2*	23.6
COc1ccc(CN(Cc2cccn2C)C(=O)c2cc3cc(OC)ccc3[nH]2)cc1	-5.1	123.9*	-5.7	-3.9
O=C(C[C@H]1C[C@@H]2c3cc(NC(=O)C4CCC4)ccc3O[C@@H]2[C@@H](CO)O1)NCc1ccccc1	17.1	-0.8	nt	nt
C[C@H]1CCCCO[C@@H](CN(C)C(=O)CCCN(C)C)[C@@H](C)CN([C@@H](C)CO)C(=O)c2cc(NC(=O)C3CCCCC3)ccc2O1	-7.6	nt	nt	nt
COc1ccccc1CNC(=O)C1CCCN(c2cnccn2)C1 (centres undefined)	-9.6	1.5	25.4	-0.3
NC(=O)c1ccccc1NC(=O)/C=C/c1cccc(Cl)c1	75.8*	-7.5	nt	nt
COc1ccc(NC(=O)c2cc(=O)c3ccccc3o2)cn1	2.4	-8.9	26.1	nt
c1ccc2c(c1)CCOC2CNCCCN1CCCCC1 (centres undefined)	-2.5	90.7*	20.9	-2.7
CC(C)CC#Cc1ccc2c(c1)O[C@H](CN(C)C(=O)NC(C)C)[C@H](C)CN([C@H](C)CO)S2(=O)=O	-4.4	-12.0	nt	nt
CCOC(=O)c1sc(NC(=O)C2CC2)nc1C	3.2	-11.2	nt	2.7
CC(C)C(=O)Nc1ccc2c(c1)C(=O)N(C)[C@H]1CC[C@H](CC(=O)NCc3ccccc3)O[C@H]1CO2	-2.2	-35.7	nt	nt
Cc1ccc([C@H]2C[C@H](O)[C@@H](n3cc(C4CC4)nn3)CN2Cc2cccs2)cc1	46.9*	28.5	nt	1.4
Cc1ccc2sc(NC(=O)C3CC3)nc2c1C	63.4*	2.1	37.2	22.2
CCCNC(=O)N1C[C@H]2[C@@H](c3ccccc31)[C@H](CO)N2C(=O)CN1CCOCC1	1.5	4.1	nt	nt
